Test results: article PMC5540273 (PLoS ONE, 2017)

Assays:
Conditions in all cases: concentration: 1 μM, replicates: in singlicate; n = 1
CAMK1 = tested on: CAMK1
CAMK2A = tested on: CAMK2A
CAMK2B = tested on: CAMK2B
CAMK2D = tested on: CAMK2D
CAMK2G = tested on: CAMK2G
CAMK4 = tested on: CAMK4
CAMKK1 = tested on: CAMKK1
CAMKK2 = tested on: CAMKK2
CASK = tested on: CASK
CDC2L1 = tested on: T1, CDC2L1
T1 construct: gene CDK11B
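Further: KINOMEscan kinase panel screen.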

SMILES	%Inh (CAMK1)	%Inh (CAMK2A)	%Inh (CAMK2B)	%Inh (CAMK2D)	%Inh (CAMK2G)	%Inh (CAMK4)	%Inh (CAMKK1)	%Inh (CAMKK2)	%Inh (CASK)	%Inh (CDC2L1)
Cc1nn2c(=O)cc(N3CCO[C@H](C)C3)nc2n1Cc1cccc(Cl)c1Cl [GSK2373693]	0%	0%	0%	10%	5%	5%	20%	2%	75%	0%
COc1ccc(C2=C(Nc3cccc(O)c3)C(=O)NC2=O)cc1 [SB-390766]	23%	0%	0%	11%	0%	0%	0%	0%	39%	0%
CCn1cnc2c(NCc3ccccc3)ncnc21 [SKF-96418]	0%	0%	0%	0%	0%	7%	0%	1%	25%	0%
N#Cc1cnc2cc(-c3cnc(CNCCN4CCOCC4)s3)ccc2c1Nc1ccc(Oc2ccccc2)cc1 [GW664114]	22%	0%	0%	21%	0%	0%	48%	3%	15%	0%
O=C(Nc1c(F)cccc1F)c1cc(C(=O)c2ccccc2F)c[nH]1 [GSK1326180]	17%	2%	0%	1%	8%	5%	0%	0%	3%	0%
CCOc1nccc(-c2c(-c3ccc(F)cc3)ncn2C2CCNCC2)n1 [SB-249175]	0%	0%	0%	0%	0%	11%	1%	15%	0%	3%
Cc1ccc(Nc2ccnc(Nc3ccc(C)c(F)c3)n2)cc1O.Cl [GW582868]	1%	96.6%	95.3%	0%	0%	0%	0%	0%	13%	0%
COc1cccc(NC(=O)NCCNc2ccnc(Nc3ccc(F)cc3)n2)c1 [GSK1379879]	7%	0%	0%	0%	14%	0%	13%	3%	0%	0%
COC(=O)Nc1nc2cc(Oc3ccc(NC(=O)Nc4cccc(SC)c4)cc3)ccc2[nH]1.Cl [GW697999]	11%	18%	28%	0%	12%	0%	0%	0%	16%	0%
Cn1cc(-c2ccc3c(c2)CCN3C(=O)Cc2cc(F)cc(C(F)(F)F)c2)c2c(N)ncnc21 [GSK2635225]	5%	0%	0%	0%	12%	0%	0%	8%	2%	5%
Cc1ccc(O)cc1Nc1ccnc2cc(-c3ccc(CN4CCCCC4)o3)ccc12 [GW557777]	4%	0%	13%	10%	8%	0%	10%	9%	2%	20%
Cn1cc(-c2cnc(N)c3c(-c4ccc5c(c4)CCN5C(=O)Cc4ccccc4)csc23)cn1 [GSK2593074]	0%	29%	12%	0%	13%	0%	11%	19%	23%	4%
Cc1cccc(Nc2nc(NCCN)ncc2C(N)=O)c1 [GSK1292139]	59%	0%	0%	14%	27%	0%	18%	28%	13%	0%
COc1cccc2c(-c3ccncc3)c(-c3ccc(F)cc3)nn12 [GW468513]	0%	0%	0%	0%	13%	0%	6%	5%	0%	0%
Cl.N#CCc1ccc(Nc2nccc(Nc3ccc(Oc4ccccc4)cc3)n2)cc1 [GW639905]	10%	0%	0%	0%	0%	0%	0%	0%	8%	0%
Cc1ccc(C)c(NC(=O)Nc2ccc(C)c(-c3ccc(C(=O)Nc4ccncc4)cc3)c2)c1 [GSK1398473]	8%	0%	0%	0%	25%	0%	12%	27%	0%	0%
CSc1ccc(NC2=C(c3ccc(Cl)cc3)C(=O)NC2=O)cc1 [SB-317658]	19%	4%	0%	18%	1%	12%	0%	0%	0%	0%
O=C(Nc1n[nH]c2nc(-c3ccccc3)ccc12)C1CC1 [SB-708999]	3%	0%	0%	100%	17%	0%	6%	13%	14%	0%
CN(c1ccc(NC(=O)Nc2cccc(Cl)c2)cc1)c1ccnc(N)n1.Cl [GW830707]	2%	0%	0%	10%	8%	14%	0%	14%	7%	0%

SMILES	%Inh (CAMK1)	%Inh (CAMK2A)	%Inh (CAMK2B)	%Inh (CAMK2D)	%Inh (CAMK2G)	%Inh (CAMK4)	%Inh (CAMKK1)	%Inh (CAMKK2)	%Inh (CASK)	%Inh (CDC2L1)
CN(C)CCOc1ccc(-c2cc(-c3ccc(Cl)c(O)c3)c(-c3ccncc3)[nH]2)cc1.Cl.Cl [SB-684387]	24%	0%	0%	13%	19%	0%	25%	21%	17%	0%
Cc1cc(-c2c(-c3ccc(F)cc3)ncn2CCCN2CCOCC2)nc(N)n1 [SB-222517]	17%	0%	30%	0%	8%	13%	25%	0%	33%	0%
Cl.O=C(Nc1ccc(Oc2ccc3[nH]c(NC(=O)c4ccco4)nc3c2)cc1)Nc1cc(C(F)(F)F)ccc1F [GW683134]	0%	0%	0%	0%	0%	0%	0%	0%	50%	0%
CCNc1nccc(-c2c(-c3ccc(F)cc3)ncn2C2CCN(C)CC2)n1	0%	18%	0%	16%	8%	0%	12%	9%	0%	7%
NCCC(NC(=O)c1cc(Br)c(-c2ccnc3[nH]ccc23)s1)c1ccccc1.O=C(O)C(F)(F)F.O=C(O)C(F)(F)F (stereo not shown) [GSK1307810]	43%	34%	0%	29%	26%	0%	5%	9%	27%	0%
CN1CCN(Cc2ccc(NC(=O)Nc3ccc(N(C)c4ccnc(Nc5ccc(CS(C)(=O)=O)cc5)n4)cc3)cc2)CC1.Cl [GW827654]	28%	0%	0%	9%	15%	0%	95.4%	28%	3%	33%
CCNC(=O)/C=C/c1n[nH]c2cc(Sc3ccccc3C(=O)NC)ccc12	7%	0%	0%	17%	27%	0%	10%	33%	40%	10%
Cc1ccc(O)cc1Nc1ccnc2ccc(C(C)(C)C)cc12 [GW856805]	45%	7%	10%	18%	22%	0%	3%	26%	25%	12%
CC(=O)Nc1cn2nc(Oc3cccc(NC(=O)c4cccc(C(F)(F)F)c4)c3)ccc2n1	19%	0%	15%	1%	0%	0%	0%	0%	17%	7%
Nc1ncnc2scc(-c3ccc(NC(=O)Cc4cc(F)ccc4F)cc3)c12.O=C(O)C(F)(F)F [SB-731254-M]	16%	0%	0%	10%	5%	0%	17%	12%	21%	11%
CC(C)c1nc(-c2ccc(F)c(NS(=O)(=O)c3c(F)cccc3F)c2)c(-c2ccnc(Nc3ccc(N4CCOCC4)nc3)n2)s1 [GSK1804250]	54%	0%	0%	7%	27%	0%	17%	21%	0%	0%
CC(C)(C)c1ccc(C(=O)Nc2cn3cc(-n4ccnc4)ccc3n2)cc1	32%	18%	0%	0%	12%	0%	6%	7%	8%	3%
Cc1ccccc1CC(=O)N1CCc2cc(-c3cn(C)c4ncnc(N)c34)ccc21 [GSK2603346]	16%	0%	0%	0%	5%	5%	0%	0%	0%	0%
COC(=O)Nc1nc2ccc(Oc3ccc(NC(=O)Nc4cc(C(F)(F)F)ccc4F)cc3)cc2[nH]1.Cl [GW654607]	2%	0%	0%	0%	15%	0%	6%	6%	12%	0%
Cl.Cl.NCC(NC(=O)c1cc(-c2cccnc2)c(-c2ccnc3[nH]ccc23)s1)c1ccccc1 (stereo not shown) [GSK1323434]	32%	0%	0%	8%	14%	0%	14%	24%	30%	0%
Cc1ccc(NC(=O)c2cccc(N3CCCCC3)c2)cc1-c1ccc(C(=O)NCC2CC2)cc1 [GSK1917008]	9%	0%	0%	0%	21%	1%	26%	11%	18%	22%
Cc1cc(-c2ccnc(Nc3cccc(C#N)c3)n2)cc(C)c1O [GSK1440913]	24%	13%	11%	31%	39%	0%	24%	30%	0%	41%
Cc1ccc(NC(=O)c2ccc(Cl)c(Cl)c2)cc1-c1ccc(C(=O)Nc2ccncc2)cc1 [GSK1398460]	27%	0%	0%	7%	0%	9%	0%	4%	0%	2%
